Among all 150,000 compounds or so, about 6,500 (4.3%) were called active. Inconclusive results (about 12%) are left out. This excerpt belongs to a sample that is enriched for actives. A number with no mark means an inactive call. The call rests on the fitted dose curve; in most records, active means well fitted inhibition curve with a large enough effect (not every such curve was filed as active); inconclusive means small, poorly fitted or top-dose-only effect, or another doubt; inactive means no such curve, though single readings can be large or run the other way.
On the % scale 0 is the no-effect control and ±100 the full control effect; potency means the concentration at half of the fitted maximal effect.

Chain of 15-hydroxyprostaglandin dehydrogenase [NAD(+)] (Homo sapiens) (P15428 whole entry, looked up): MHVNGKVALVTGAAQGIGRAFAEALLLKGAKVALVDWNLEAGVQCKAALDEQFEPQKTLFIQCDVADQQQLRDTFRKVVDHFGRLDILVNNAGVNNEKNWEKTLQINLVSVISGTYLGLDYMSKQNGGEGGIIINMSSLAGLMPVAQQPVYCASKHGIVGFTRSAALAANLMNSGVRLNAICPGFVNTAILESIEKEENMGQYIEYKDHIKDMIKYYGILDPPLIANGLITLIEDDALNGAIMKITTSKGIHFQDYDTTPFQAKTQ

This experiment has as its target 15-hydroxyprostaglandin dehydrogenase [NAD(+)] (Homo sapiens) (UniProt P15428). Put plainly: qHTS Assay for Inhibitors of HPGD (15-Hydroxyprostaglandin Dehydrogenase). Particulars: purified HPGD, NADH fluorescence kinetic, PGE2 substrate; activity change, negative = inhibition: hits give low values. The method in brief:
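NADH formation kinetics: reaction with 30 uM PGE2 and 1 mM NAD+ (final), 20 nM enzyme, Tris-HCl pH 8 with Tween 20, after 15 min compound preincubation at room temperature. Fluorescence change, last versus first of five reads.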
(In qHTS, concentration-response curves come from the screen itself.)
In the case of `Cc1ccc(/C(N)=N/OC(=O)COc2ccc(Cl)c(C)c2)cc1`, the activity change, negative = inhibition is -14.6%.
Still for that read-out and setting: next, `COCCn1c(=S)[nH]c2cc(C(=O)NCCc3ccc(OC)c(OC)c3)ccc2c1=O`: -4.68%.
Turning to `O=C(C1CCN(c2nnc(-n3cccc3)s2)CC1)N1CCc2ccccc2C1`, the Potency was 14.1 µM (active).
Regarding `CCOC(=O)c1nnn(-c2nc(OC)nc(N(C)C)n2)c1-c1ccccc1`, the activity change, negative = inhibition was -1.76%.
In the case of `COc1ccc(C(=O)Nc2ccc3nc(N4CCCCC4)cc(C)c3c2)cc1OC`, the activity change, negative = inhibition is -27.2%.
The same measure, in the same setting: next, `COc1ccc(-c2nc3c(c4c2C[C@H](c2ccccc2)OC4)CN(C(=O)c2ccco2)CC3)c(C)c1`: -11.6%.
For `COc1ccc(Cn2nnc3c(=O)[nH]c(C4CCN(C(=O)c5ccccc5Cl)CC4)nc32)cc1`, the Potency was 7.94 µM (active).
As to `CCCCNC(=O)CSc1nnc(-c2ccco2)n1C`, the activity change, negative = inhibition was -11.5%.
Same read-out and setting: next, `C/C(=C\c1ccccc1)C1NC(=O)c2c(sc3c2CCCC3)N1` (stereo not drawn): -3.55%.
Still for that read-out and setting: to `Cc1cc(=O)[nH]c(SCc2cccc(F)c2)n1` belongs -22.9%.
Regarding `CCc1c(C)[nH]c(=S)c(C#N)c1C`, the Potency was 35.5 µM (active).
As for `CC(Oc1ccccc1F)C(=O)NN` (stereo not drawn), the activity change, negative = inhibition is -6.91%.
On the same count and under the same terms, next, `O=C(COC(=O)Cc1ccc(F)cc1)Nc1cc(S(=O)(=O)N2CCOCC2)ccc1N1CCCC1`: -3.83%; `COc1cc(NC(=O)c2ccccc2NS(=O)(=O)c2ccc(Cl)s2)cc(OC)c1`: -5.94%.
In the case of `CCCSc1nc2c(c(=O)[nH]c(=O)n2C)n1CCc1ccccc1`, the activity change, negative = inhibition is -20.7%.
Still for that read-out and setting: next, `CN(C)S(=O)(=O)c1cc(NC(=O)CN2C(=O)NC3(CCCc4ccccc43)C2=O)ccc1Cl` (stereo not drawn): -12.7%; `Cc1ccc(Nc2nnc(SCC(=O)c3cc4ccccc4o3)s2)cc1C`: -14.9%; `CCn1c(=O)cc(SCC(=O)NCc2ccc3c(c2)OCO3)c2ccccc21`: -4.58%.
Consider `CCc1nnc(NS(=O)(=O)c2ccc(N=Cc3c(C)[nH]n(-c4ccc(C)cc4)c3=O)cc2)s1`, for which the Potency was 25.1 µM (active).
On to `O=c1nc2s/c(=C\c3ccco3)c(=O)n2nc1Cc1ccccc1`, for which the activity change, negative = inhibition was -22.5%.
Regarding `O=C(Oc1ccc([N+](=O)[O-])cc1)c1ccc(Cl)c(S(=O)(=O)N2CCCCC2)c1`, the activity change, negative = inhibition is -21.8%.
Regarding `Cc1ccc(CCCOC(=O)C[N+]2(C)CCCC2)cc1`, the activity change, negative = inhibition was -8.3%.
`O=C(NCc1ccccn1)c1ccc2nc(-c3ccco3)c(-c3ccco3)nc2c1`: the Potency was 14.1 µM (active).
`Cc1nnc(SCc2cc(=O)[nH]c(N3CCN(Cc4ccccc4)CC3)n2)s1`: the Potency is 10 µM (active).
With `O=C(CCc1nc2ccccc2c(=O)[nH]1)OCC(=O)c1cccc(Cl)c1`, the activity change, negative = inhibition is -9.26%.
Still for that read-out and setting: to `CCOC(=O)CNC(=O)/C=C/c1c(Cl)cccc1Cl` belongs -4.86%; to `CCOc1ccc(NC(=O)c2ccc(CSc3nnnn3C)cc2)cc1`, -4.67%.
For `Cc1cccc(C)c1NC(=O)C(c1ccccc1)N1CC(=O)Nc2ccccc21` (stereo not drawn), the activity change, negative = inhibition was -5.54%.
As to `O=C(NC(CC(=O)N1CCN(c2ccccc2)CC1)c1ccccc1)c1ccccc1Cl` (stereo not drawn), the activity change, negative = inhibition is -5.04%.
In the case of `Cc1ccc(S(=O)(=O)N2CCC(N3CCCCCC3)CC2)cc1`, the activity change, negative = inhibition is -7.84%.
In the case of `COc1ccc(NC(=S)NCC2CCN(c3ccc(OC)cc3)C2)cc1` (stereo not drawn), the activity change, negative = inhibition is -3.49%.
On to `CCOc1ccc(C(=O)NC(=S)Nc2ccc(NC(=O)C(C)C)cc2)cc1[N+](=O)[O-]`, for which the activity change, negative = inhibition is -3.94%.
Same read-out and setting: to `O=C(NCC1CCCO1)c1ccc2ccccc2n1` (stereo not drawn) belongs -27.3%.
For `O=C(CSCc1c(F)cccc1Cl)NCC1CCCO1` (stereo not drawn), the Potency is 14.1 µM (active).
On the same count and under the same terms, to `CCOC(=O)CSc1nc2c(sc(=S)n2CCc2ccccc2)c(=O)n1Cc1ccco1` belongs 20 µM (active).
In the case of `CC1CCCCN1CC(=O)NCc1ccc2c(c1)OCO2` (stereo not drawn), the Potency is 8.91 µM (active).
For `O=C(COc1ccccc1F)NNC(=O)c1ccc(N2CCCCC2)c([N+](=O)[O-])c1`, the activity change, negative = inhibition is -21.3%.
The same measure, in the same setting: to `CC(C)=C(NC(=O)c1ccccc1)C(=O)N/N=C(\C)c1ccccc1O` belongs -7.72%.
On the same count and under the same terms, to `O=C(COc1ccc(/C=N/NC(=O)c2ccc(O)cc2)cc1)Nc1ccc([N+](=O)[O-])cc1` belongs -5.7%.
As for `CC1=C(C(N)=O)C(c2ccc3c(c2)OCO3)n2nc(-c3cccc(C)c3)nc2N1` (stereo not drawn), the activity change, negative = inhibition is -3.51%.
On to `CC(=O)Nc1ccc(S(=O)(=O)Nc2nc3n(n2)C(c2ccccc2)CC(=O)N3)cc1` (stereo not drawn), for which the activity change, negative = inhibition was -6.58%.
The same measure, in the same setting: next, `CCOC(=O)C1CCCN(C(=O)c2cncc(Br)c2)C1` (stereo not drawn): -7.12%; `CCCCN(CC)C(=S)Nc1ccc2nc3n(c(=O)c2c1)CCCCC3`: -1.94%; `CCOC(=O)C(C)Sc1nnc(CSc2nc3nc(C)cc(C)n3n2)o1` (stereo not drawn): -7.77%.
For the molecule `COC(=O)c1cn(-c2ccccc2)nc1-c1cccnc1`, the activity change, negative = inhibition is -1.05%.
Still for that read-out and setting: to `Cc1cccc(C(=O)NCC(=O)OCC(=O)N2CC3(C)CC2CC(C)(C)C3)c1` (stereo not drawn) belongs -5.91%.
As to `COc1cc(OC)c(-n2cc(-c3ccc(Cl)cc3)[nH]c2=O)cc1Cl`, the Potency was 7.08 µM (active).
For the molecule `CCC(C)NC(=O)c1ccc(N2CCC3(CC2)OCCO3)c([N+](=O)[O-])c1` (stereo not drawn), the Potency is 39.8 µM (active).
For the molecule `COC(=O)c1cccc(-n2[nH]nnc2=S)c1`, the Potency is 28.2 µM (active).
Turning to `CCCCC/C=C\CC1OC1CCCCCCCC(=O)O` (stereo not drawn), the activity change, negative = inhibition is -7.93%.
The same measure, in the same setting: to `CC(C)(C)C1CCC(=NNC(=O)c2cc(-c3ccccc3)n[nH]2)CC1` (stereo not drawn) belongs -7.88%; to `CCCCNC(=O)C1CCC(CNS(=O)(=O)c2ccc(NC(C)=O)cc2)CC1` (stereo not drawn), -26.6%.
The same measure, in the same setting: next, `CC[C@H](C)[C@@H](NC(=O)O[C@@H]1C(=O)c2cc(OC)ccc2O[C@H]1c1cccc(OC)c1)C(=O)OC`: -14.9%.
With `CNC(=S)N1CCN(c2ccccn2)CC1`, the activity change, negative = inhibition is -14%.
Still for that read-out and setting: next, `C=CC1=C2C=C(C3CC3)N(C(CO)CO)C=C2C(=O)C(C)(OC(=O)c2ccco2)C1=O` (stereo not drawn): -2.61%; `O=C(c1cncc(Br)c1)N1CCN(c2ccc([N+](=O)[O-])cc2)CC1`: -27.4%.
For `CCc1nc2oc3ccccc3c(=O)c2c(=O)n1Cc1ccc(OC)cc1`, the Potency is 25.1 µM (active).
With `O=C(Nc1ccccc1)c1ccc2c(c1)OCO2`, the activity change, negative = inhibition was -29.6%.
Same read-out and setting: to `Cc1cc(C)cc(NC(=S)NCCCN2CCOCC2)c1` belongs -3.2%; to `Cc1ccc(OCC(=O)OC(C)CN(C)Cc2ccccc2)cc1` (stereo not drawn), -13.4%.
With `CCCc1nc(SCC(=O)Nc2ccc(S(=O)(=O)N(C)C)cc2)c2ccccc2n1`, the activity change, negative = inhibition was -22.1%.
On the same count and under the same terms, next, `CCc1ccc(C2N3CC4([N+](=O)[O-])CN2CC([N+](=O)[O-])(C3)C4(C)C)cc1` (stereo not drawn): 2.32%.
For the molecule `COc1ccccc1-c1nnc(NC(=O)c2ccc3ncsc3c2)o1`, the activity change, negative = inhibition is -16.3%.
Same read-out and setting: to `Cc1ccc(-n2c(C)cc(C(=O)CSc3nnc4ccccn34)c2C)cc1` belongs -16.1%; to `CCc1ccc(NC(=O)CC2C(=O)NCCN2C(=S)Nc2ccccc2)cc1` (stereo not drawn), -10.9%.
Same read-out and setting: next, `O=C(CSc1nnc2ccccn12)c1ccccc1`: 78.8%.
As for `S=c1[nH]nc(CSCc2ccc(Cl)cc2Cl)n1-c1ccccc1`, the Potency was 3.16 µM (active).
For the molecule `COc1ccc(-n2c(=S)[nH]c3sc4c(c3c2=O)CCc2ccccc2-4)cc1`, the Potency is 12.6 µM (active).
`CCS(=O)(=O)Nc1ccc(C2=NN(S(=O)(=O)c3ccc(F)cc3)C(c3ccco3)C2)cc1` (stereo not drawn): the Potency was 12.6 µM (active).
Take `COc1cccc(-n2c(SCC(=O)NC3CCCCC3)nc3n[nH]c(C)c3c2=N)c1`: the Potency is 15.8 µM (active).
For the molecule `N#C/C(=C\c1ccccc1)c1n[nH]c(Cn2cncn2)n1`, the Potency is 28.2 µM (active).
Turning to `CCOC(=O)/C=C/C(=O)OCC(=O)NC(c1ccccc1)c1ccccc1`, the activity change, negative = inhibition is -29.7%.
As for `Cc1cccc(NC(=O)c2sc3nc4c(c(-c5ccco5)c3c2N)CCC4)c1`, the activity change, negative = inhibition was -21.6%.
Regarding `CCOc1ccccc1C(=O)NCc1ccco1`, the Potency is 22.4 µM (active).
In the case of `O=C(NC(=S)NC1CCSC1=O)c1ccccc1F` (stereo not drawn), the activity change, negative = inhibition was -13.4%.
Same read-out and setting: next, `N/C(=N\OC(=O)CC1CCCCC1)c1ccccc1`: -21.9%.
In the case of `CCn1c(=N)n(CC(=O)c2cccc(OC)c2)c2ccccc21`, the Potency is 35.5 µM (active).
As for `COc1ccc(C(=O)n2nc(-c3ccc(Cl)cc3)nc2N)cc1OC`, the activity change, negative = inhibition was -16.8%.
Same read-out and setting: next, `CCOc1cccc(NC(=O)C2CCCN(S(=O)(=O)c3ccc(OC)cc3)C2)c1` (stereo not drawn): -17%; `CC(=O)Nc1ccc(C(=O)OCC(=O)Nc2ccc([N+](=O)[O-])cc2C(F)(F)F)cc1`: -4.2%.
`CN(Cc1ccccc1)c1nc2c(c(=O)[nH]c(=O)n2C)n1CCSc1nc2ccccc2[nH]1`: the activity change, negative = inhibition is -9.14%.
The same measure, in the same setting: next, `COC(=O)c1ccc(/C=N\n2c(C)nnc2C)cc1`: -12.4%.
The same measure, in the same setting: next, `CCC(CC)C(=O)Nc1cccc(C(=O)N2CCCC2)c1`: -4.19%.
Same read-out and setting: to `COc1ccc(C(=O)CSc2nnc(NC(=O)C3CC(=O)N(c4cccc(OC)c4)C3)s2)cc1` (stereo not drawn) belongs -4.45%.
For the molecule `COCCCN(C(=S)Nc1c(C)cc(C)cc1C)C(C)c1ccncc1` (stereo not drawn), the activity change, negative = inhibition was -0.352%.
Still for that read-out and setting: to `Cc1ccc(NC(=O)c2oc(=O)c3ccccc3c2-c2ccccc2)c(C)c1` belongs -2.46%.
The same measure, in the same setting: next, `O=C(NC(=S)Nc1cc(C(F)(F)F)ccc1N1CCOCC1)c1ccc(-c2cccc(Cl)c2)o1`: -5.6%; `COC(=O)c1nc2ccccc2s1`: 0.316%.
Still for that read-out and setting: next, `CC(=O)c1sc(N/N=C\c2ccc(C)cc2)nc1C`: -20.1%; `Nc1nc(SCc2ccccc2Cl)n[nH]1`: -3%.
As to `Nc1nnc(SCC(=O)Nc2ccc3nc(SCC(=O)Nc4ccccc4)sc3c2)s1`, the Potency was 4.47 µM (active).
Consider `Cc1cc(NS(=O)(=O)c2ccccc2)no1`, for which the activity change, negative = inhibition is -11.9%.
As to `C=CCOc1ccc(/C=N/n2cncn2)cc1OC`, the activity change, negative = inhibition is -24.2%.
The same measure, in the same setting: to `O=C(Nc1ccc(CSc2ccccc2)cc1)c1ccc(CN2CCOCC2)cc1` belongs -8.57%.
As for `CCC1=C/C(=C\c2ccc3c(c2)OCO3)C(=O)S1`, the Potency was 28.2 µM (active).
For the molecule `COc1ccc2c(c1)c(=O)c(C(=O)c1ccc(Cl)cc1)cn2CC(=O)Nc1ccc(F)cc1`, the activity change, negative = inhibition is -6.67%.
For the molecule `Cc1ccc(/C=C/C(=O)Nc2cc(S(=O)(=O)N3CCCCCC3)ccc2OCC(F)(F)F)o1`, the activity change, negative = inhibition is -24.4%.
On the same count and under the same terms, next, `CC1=C(C/C=C(\C)CCCC(C)CCCC(C)CCCC(C)C)C(=O)c2ccccc2C1=O` (stereo not drawn): -10.7%.

These data come from PubChem BioAssay AID894 (National Center for Advancing Translational Sciences (NCATS), 2007).
